Assay outcomes (PubChem)
Many of the other results were omitted from the sample, so hits are more common in it than they were.
ALOX12 inh: blocks human arachidonate 12S-lipoxygenase; P18054; purified 12hLO, xylenol orange hydroperoxide absorbance; Potency, µM (top dose mostly 108 µM), for the others: at the highest dose activity change, negative = inhibition, actives largely listed as inhibitors; hit rate 1.1% among 580,000; note: % is set by controls: 0 for no effect and ±100 for the full control effect
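Purified human 12hLO at 150 nM in 25 mM Hepes, 0.01% Triton X-100, pH 7.0, preincubated 15 min at room temperature with compound. Reaction started with 40 uM arachidonic acid, 30 min at room temperature. Hydroperoxide measured by Fe-xylenol orange, 573/405 nm absorbance ratio.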
VDR inhibitor: blocks the human vitamin D receptor | hit rate 0.93% among 400,000 | P11473 | Potency, µM, inactives show max response, negative = inhibition, usual class: inhibitors | VDR-SRC2-3 peptide fluorescence polarization, 2 h; note: % is set by controls: 0 for no effect and ±100 for the full control effect
Target sequence (P11473 whole entry, looked up): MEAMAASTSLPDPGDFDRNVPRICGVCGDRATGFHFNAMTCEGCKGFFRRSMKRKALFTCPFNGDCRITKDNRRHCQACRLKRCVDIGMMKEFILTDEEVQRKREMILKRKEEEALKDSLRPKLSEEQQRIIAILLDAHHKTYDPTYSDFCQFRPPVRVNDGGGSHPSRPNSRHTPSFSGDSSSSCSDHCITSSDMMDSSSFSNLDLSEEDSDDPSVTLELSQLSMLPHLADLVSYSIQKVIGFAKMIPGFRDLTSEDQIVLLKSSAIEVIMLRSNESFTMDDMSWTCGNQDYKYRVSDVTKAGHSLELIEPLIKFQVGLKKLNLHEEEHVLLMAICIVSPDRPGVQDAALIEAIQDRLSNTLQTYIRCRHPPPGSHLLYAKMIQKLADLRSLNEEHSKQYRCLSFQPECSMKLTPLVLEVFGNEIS
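Signal is fluorescence polarization, reporting how far test compounds block the interaction of VDR with the SRC2-3 coregulator peptide after a 2 h room-temperature incubation.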
Sfp PPTase inh: blocks B. subtilis Sfp PPTase activity; hit rate 3.5% among 310,000; Potency, µM, without a hit: largest response in the series, negative = inhibition, actives largely listed as inhibitors; Biochemical Sfp PPTase activity, qHTS; Q9F4F7;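 note: the enzyme is Sfp with the accession as filed and its product quenches rhodamine fluorescence; 0% = enzyme reaction without inhibitor and -100% = no enzyme wells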
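Step 1, compound plus 15 nM Sfp-PPTase, 15 min, room temperature. Step 2, add rhodamine-CoA (5 uM) and BHQ-2-YbbR (12.5 uM). Step 3, read 525/598 nm fluorescence at 0 and 30 min.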
GRP78 ERSR act: ER stress response induction in glioma | Potency, µM, inactives show at the top dose activation, usual class: activators | U87-MG GRP78 promoter luciferase reporter, 16 h | AID 602332 | hit rate 0.02% among 420,000; note: series mostly up to about 76 µM; % of control where 0% means no effect; nearly all actives have a fitted effect of over 35% in size
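Stably transfected U87-MG human glioma cells carrying a GRP78-based luminescent sensor were seeded at 1000 cells/well, pin-dosed with compounds and incubated 16 h. Luciferase reagent was then added, and end-point luminescence was read after 10 min at room temperature.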
G9a inh: blocks human histone lysine methyltransferase G9a. Q96KQ7. G9a H3K9 monomethylation, AlphaScreen, 2 h. Potency, µM (titrated, usually from 102 µM), inactives show at the top dose activity, negative = inhibition, most hits filed as inhibitors. hit rate 8.8% among 350,000; note: % is set by controls: 0 for no effect and ±100 for the full control effect; nearly all actives have a fitted effect of over 75% in size
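Methyltransferase reactions run at room temperature for 2 h (20 nM enzyme, 500 nM biotin-H3K9 peptide, 20 uM SAM) after a 15 min compound preincubation; product detected by AlphaScreen beads and anti-H3K9me1 antibody.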
Active calls of the source: *; [ ] = another dose, or the depositor's remark. Calls come from the whole dose curve; as a rule, active = well fitted curve in the direction sought with a large enough effect; inconclusive = small, poorly fitted or top-dose-only effect, or another doubt; inactive = no such curve, though single readings can be large; an effect the other way counts as inactive or inconclusive. Potency is the fitted concentration of half-maximal effect.

Screening CCCc1ccc2oc(C(=O)N(C)Cc3cnccn3)c(C)c2c1 returned ALOX12 inh -10%, VDR inhibitor 5%, Sfp PPTase inh -15%, GRP78 ERSR act 0% and G9a inh 40µM*.
Nc1ccc2oc(-c3ccccc3Cl)cc(=O)c2c1O was read as ALOX12 inh -10%, VDR inhibitor -9%, Sfp PPTase inh 9%, GRP78 ERSR act 0% and G9a inh 71µM*.
For C=CCn1c(SCc2nc3ccccc3c(=O)[nH]2)nc2scc(C3CC3)c2c1=O the results were ALOX12 inh 1%, VDR inhibitor 3%, Sfp PPTase inh 56µM*, GRP78 ERSR act 0% and G9a inh -3%.
For CCOc1cc(=O)n2c(c1C(=O)Nc1ccc3c(c1)OCO3)CCCC2 the results were ALOX12 inh 17%.
For CC1CN(C2CCCCC2)CCC1=O (configuration not stated) the results were ALOX12 inh -24%.
CCC(=O)N1CCc2cc(Br)cc(S(=O)(=O)CCC(=O)N(CC)CC)c21 was read as ALOX12 inh 0%, VDR inhibitor -11%, Sfp PPTase inh 13%, GRP78 ERSR act -2% and G9a inh 6%.
Screening CCOC(=O)c1c(NC(=O)CCc2ccc(CC)o2)sc(C)c1C returned ALOX12 inh inconclusive, VDR inhibitor -26%, Sfp PPTase inh inconclusive, GRP78 ERSR act 1% and G9a inh 28µM*.
Screening CCC(C)(C)c1ccc(OCCCC[n+]2ccc(C)cc2)c(C(C)(C)CC)c1 returned ALOX12 inh inconclusive, VDR inhibitor -9%, Sfp PPTase inh 40µM*, GRP78 ERSR act -14% and G9a inh inconclusive.
`C/C(CCC12CC3CC(CC(C3)C1)C2)=N\NC(N)=S` gave ALOX12 inh 10µM*, VDR inhibitor inconclusive, Sfp PPTase inh inconclusive, GRP78 ERSR act 2% and G9a inh -6%.
COC(=O)c1cc2c(Br)cc(OC)c(OC)c2[nH]1 was read as ALOX12 inh -1%.
For O=C(NCc1cccnc1-n1cccn1)c1ccc(-c2ccc(F)cc2)o1 the results were ALOX12 inh -5%.
For Clc1ccc2nc(N3CCNCC3)nc(-c3ccccc3)c2c1 the results were ALOX12 inh -18%, VDR inhibitor -15%, Sfp PPTase inh -25%, GRP78 ERSR act -13% and G9a inh 18%[59 µM].
`Cc1ccc(S(=O)(=O)N/N=C/c2cccc(OC3CSC3)c2)cc1` gave ALOX12 inh inconclusive, VDR inhibitor 0%, Sfp PPTase inh -2%, GRP78 ERSR act -4% and G9a inh 8.9µM*.
O=C1NCc2ccccc2CC12CCCCN2Cc1ccsc1 (configuration not stated) was read as ALOX12 inh 3%[6.33 µM].
Screening Nc1ncnc(Nc2ccc(Cl)cc2)n1 returned GRP78 ERSR act 1%.
For CCOc1ccc(-n2c(C)cc(/C=N/N(C)C)c2C)cc1 the results were ALOX12 inh inconclusive, VDR inhibitor -17%, Sfp PPTase inh 11%, GRP78 ERSR act -1% and G9a inh 45µM*.
Screening CCN1CCOC(=O)C1CC(=O)Nc1ccc(Br)cc1 (configuration not stated) returned ALOX12 inh -35%, VDR inhibitor inconclusive, GRP78 ERSR act -2% and G9a inh 2.5µM*.
CCCCOc1ccc(CNC(=O)c2ncoc2-c2cccs2)cc1 was read as ALOX12 inh 35%.
For CCNC(=S)NNC(=O)c1cc(C)on1 the results were ALOX12 inh 18%, VDR inhibitor 8%, Sfp PPTase inh 56µM*, GRP78 ERSR act -3% and G9a inh 32%[12.7 µM].
Screening CNC(=S)N1CCN(c2c(F)cc3c(=O)c(C(=O)O)cn(C4CC4)c3c2OC)CC1C (configuration not stated) returned ALOX12 inh inconclusive, VDR inhibitor -14%, Sfp PPTase inh -2%, GRP78 ERSR act -5% and G9a inh inconclusive.
